From PubChem BioAssay (NCI)
The panel holds about 83,000 compounds, 20% with a hit somewhere; the sample as a whole holds those more often.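 96-well plates, one dose, 48 hours. Percent growth reported; active if below 10.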 Active and inactive are the calls of the source.

Experiments:
Experiment in all cases: NCI-60 one-dose screen, 48 h (100 = growth as untreated, 0 = no growth, -100 = all killed)
Conditions in all cases: 10 µM unless noted
SR leukemia = test system: SR leukemia
RPMI-8226 leukemia = test system: RPMI-8226 leukemia
OVCAR-8 ovarian = test system: OVCAR-8 ovarian
OVCAR-5 ovarian = test system: OVCAR-5 ovarian
OVCAR-4 ovarian = test system: OVCAR-4 ovarian
SK-OV-3 ovarian = test system: SK-OV-3 ovarian
IGROV1 ovarian = test system: IGROV1 ovarian
OVCAR-3 ovarian = test system: OVCAR-3 ovarian
HS 578T breast = test system: HS 578T breast
NCI/ADR-RES ovarian = test system: NCI/ADR-RES ovarian
T-47D breast = test system: T-47D breast
BT-549 breast = test system: BT-549 breast
MDA-MB-435 melanoma = test system: MDA-MB-435 melanoma
SW-620 colon = test system: SW-620 colon
MCF7 breast = test system: MCF7 breast
HCT-116 colon = test system: HCT-116 colon
HCC-2998 colon = test system: HCC-2998 colon
KM12 colon = test system: KM12 colon

Measured: growth

CC(=O)Nc1c(Cl)cc(Cl)c2c1Cc1cc([N+](=O)[O-])ccc1-2
active: OVCAR-4 ovarian 9.59%
inactive: SR leukemia 47.9% | RPMI-8226 leukemia 87.1% | OVCAR-8 ovarian 74.8% | OVCAR-5 ovarian 108% | SK-OV-3 ovarian 87.3% | IGROV1 ovarian 91.2% | OVCAR-3 ovarian 80.5% | HS 578T breast 65.4% | NCI/ADR-RES ovarian 83.5% | T-47D breast 70.6% | BT-549 breast 92.7% | MDA-MB-435 melanoma 85.9% | SW-620 colon 80.6% | MCF7 breast 76.8% | HCT-116 colon 45.8% | HCC-2998 colon 94.3% | KM12 colon 86.4%

CCCCCCCCn1ccc2cc(NC(=O)Cn3cc(CN4CCN(CC)CC4)nn3)ccc21
inactive: OVCAR-8 ovarian 83% | OVCAR-5 ovarian 94% | OVCAR-4 ovarian 81.5% | SK-OV-3 ovarian 99.6% | IGROV1 ovarian 88.6% | OVCAR-3 ovarian 66.8% | HS 578T breast 86.2% | NCI/ADR-RES ovarian 97.7% | T-47D breast 58.2% | BT-549 breast 71.8% | HCT-116 colon 61.8% | KM12 colon 77.8%
active: SR leukemia 2.27% | RPMI-8226 leukemia -10.7% | MDA-MB-435 melanoma -84% | SW-620 colon -43% | HCC-2998 colon -12.2%

Cc1nc2sc(C(=O)Nc3cccc(Cl)c3)c(N)c2cc1C(O)c1ccccc1 (stereo not drawn)
inactive: RPMI-8226 leukemia 11.3% | OVCAR-8 ovarian 19% | OVCAR-5 ovarian 41.4% | OVCAR-4 ovarian 71.6% | SK-OV-3 ovarian 40.6% | IGROV1 ovarian 28.7% | HS 578T breast 19% | T-47D breast 50.6% | BT-549 breast 52.6% | SW-620 colon 33.1% | MCF7 breast 21.9% | HCT-116 colon 13.9% | HCC-2998 colon 17.8% | KM12 colon 18.3%
active: SR leukemia 8.06% | OVCAR-3 ovarian 6.3% | NCI/ADR-RES ovarian 5.21% | MDA-MB-435 melanoma 5.16%
